# Measurements from PubChem BioAssay.
# Activity calls are given as the source filed them.
# How the values were obtained:
# [1] = system: PRMT1 (protein arginine N-methyltransferase 1); experiment: small molecules binding arginine methyltransferase PRMT1 – biochemical, small-molecule microarray, 635 nm fluorescence, primary screen (AID 1088); conditions: higher = more signal;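 note: binding of Prmt1 protein to compounds spotted on small-molecule microarray slides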
# [2] = growth effects on S. cerevisiae YJM789 – YJM789 clinical isolate, OD600, 24 h, basal, primary screen (AID 1089); conditions: higher = more signal, called active from +8 up or from −8 down;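 note: growth of clinical yeast isolate S. cerevisiae YJM 789 seeded 1000 cells per well; test concentration not given here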
# [3] = S. pombe growth modifiers, basal conditions – strain 972, OD600, 24 h, no modulator, primary screen (AID 1090);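 note: basal condition with compound alone and no growth modifier present; test concentration not given here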; conditions: S. pombe 972 growth, higher = more signal, called active from +8 up or from −8 down
# [4] = budding yeast growth modifiers under rapamycin – strain BY4716, OD600, 96 h, primary screen (AID 1091); note: test concentration not given here; conditions: S. cerevisiae BY4716 + rapamycin, higher = more signal, called active from +8 up or from −8 down
# [5] = target: Torsin-1A-interacting protein 2 (Homo sapiens) (UniProt Q8NFQ8); experiment: small molecules binding lysate-expressed LULL1 – cell lysate, human LULL1 lysate, 635/667 nm fluorescence, primary screen (AID 1092); conditions: small-molecule microarray, hLULL1 lysate binding, 635 nm fluorescence; higher = more signal;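 note: probe is lysate of COS7 cells overexpressing human LULL1; score merges per-feature 667 nm fluorescence with signal-to-noise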
# Chain of Torsin-1A-interacting protein 2 (Homo sapiens) (Q8NFQ8 whole entry, looked up): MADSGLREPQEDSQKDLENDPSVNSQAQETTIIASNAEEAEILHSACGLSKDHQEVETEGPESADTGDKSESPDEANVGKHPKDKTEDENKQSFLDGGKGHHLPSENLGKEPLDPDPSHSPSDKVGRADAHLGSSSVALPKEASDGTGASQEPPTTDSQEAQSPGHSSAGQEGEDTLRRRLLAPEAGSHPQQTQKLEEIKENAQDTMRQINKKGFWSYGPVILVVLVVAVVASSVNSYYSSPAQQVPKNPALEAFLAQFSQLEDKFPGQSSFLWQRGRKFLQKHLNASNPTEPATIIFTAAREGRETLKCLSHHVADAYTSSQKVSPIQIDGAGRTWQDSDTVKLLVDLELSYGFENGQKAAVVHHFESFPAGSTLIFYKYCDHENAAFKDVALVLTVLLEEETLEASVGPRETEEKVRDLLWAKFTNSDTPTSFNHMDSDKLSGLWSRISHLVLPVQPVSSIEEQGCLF
# [6] = optical density change of DRC41 E. coli – strain DRC41, OD650, 24 h, E. coli filamentation project, primary screen (AID 1093);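 note: MC1000 strain lacking acrAB efflux and sulA so SOS filamentation is blocked; test concentration not given here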; conditions: E. coli DRC41 growth, higher = more signal, called active from +8 up or from −8 down
# [7] = probe aLefty2 binding to arrayed compounds – biochemical, biotinylated probe, 635/667 nm fluorescence, primary screen (AID 1094); conditions: small-molecule microarray, higher = more signal;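 note: score merges spot fluorescence near 667 nm with spot signal-to-noise ratio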
# [8] = system: Noggin (protein binding on small-molecule microarray); experiment: small molecules binding Noggin protein – biochemical, 635/667 nm fluorescence, primary screen (AID 1095); conditions: 635 nm fluorescence, higher = more signal;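 note: score merges 667 nm feature fluorescence with signal to noise over triplicate slides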
# [9] = target: Neurogenic locus notch homolog protein 3 (Homo sapiens) (UniProt Q9UM47); experiment: small molecules binding NOTCH3 protein – biochemical, 635/667 nm fluorescence, primary screen (AID 1096); conditions: small-molecule microarray, 635 nm fluorescence, higher = more signal
# Chain of Neurogenic locus notch homolog protein 3 (Homo sapiens) (Q9UM47 whole entry, looked up): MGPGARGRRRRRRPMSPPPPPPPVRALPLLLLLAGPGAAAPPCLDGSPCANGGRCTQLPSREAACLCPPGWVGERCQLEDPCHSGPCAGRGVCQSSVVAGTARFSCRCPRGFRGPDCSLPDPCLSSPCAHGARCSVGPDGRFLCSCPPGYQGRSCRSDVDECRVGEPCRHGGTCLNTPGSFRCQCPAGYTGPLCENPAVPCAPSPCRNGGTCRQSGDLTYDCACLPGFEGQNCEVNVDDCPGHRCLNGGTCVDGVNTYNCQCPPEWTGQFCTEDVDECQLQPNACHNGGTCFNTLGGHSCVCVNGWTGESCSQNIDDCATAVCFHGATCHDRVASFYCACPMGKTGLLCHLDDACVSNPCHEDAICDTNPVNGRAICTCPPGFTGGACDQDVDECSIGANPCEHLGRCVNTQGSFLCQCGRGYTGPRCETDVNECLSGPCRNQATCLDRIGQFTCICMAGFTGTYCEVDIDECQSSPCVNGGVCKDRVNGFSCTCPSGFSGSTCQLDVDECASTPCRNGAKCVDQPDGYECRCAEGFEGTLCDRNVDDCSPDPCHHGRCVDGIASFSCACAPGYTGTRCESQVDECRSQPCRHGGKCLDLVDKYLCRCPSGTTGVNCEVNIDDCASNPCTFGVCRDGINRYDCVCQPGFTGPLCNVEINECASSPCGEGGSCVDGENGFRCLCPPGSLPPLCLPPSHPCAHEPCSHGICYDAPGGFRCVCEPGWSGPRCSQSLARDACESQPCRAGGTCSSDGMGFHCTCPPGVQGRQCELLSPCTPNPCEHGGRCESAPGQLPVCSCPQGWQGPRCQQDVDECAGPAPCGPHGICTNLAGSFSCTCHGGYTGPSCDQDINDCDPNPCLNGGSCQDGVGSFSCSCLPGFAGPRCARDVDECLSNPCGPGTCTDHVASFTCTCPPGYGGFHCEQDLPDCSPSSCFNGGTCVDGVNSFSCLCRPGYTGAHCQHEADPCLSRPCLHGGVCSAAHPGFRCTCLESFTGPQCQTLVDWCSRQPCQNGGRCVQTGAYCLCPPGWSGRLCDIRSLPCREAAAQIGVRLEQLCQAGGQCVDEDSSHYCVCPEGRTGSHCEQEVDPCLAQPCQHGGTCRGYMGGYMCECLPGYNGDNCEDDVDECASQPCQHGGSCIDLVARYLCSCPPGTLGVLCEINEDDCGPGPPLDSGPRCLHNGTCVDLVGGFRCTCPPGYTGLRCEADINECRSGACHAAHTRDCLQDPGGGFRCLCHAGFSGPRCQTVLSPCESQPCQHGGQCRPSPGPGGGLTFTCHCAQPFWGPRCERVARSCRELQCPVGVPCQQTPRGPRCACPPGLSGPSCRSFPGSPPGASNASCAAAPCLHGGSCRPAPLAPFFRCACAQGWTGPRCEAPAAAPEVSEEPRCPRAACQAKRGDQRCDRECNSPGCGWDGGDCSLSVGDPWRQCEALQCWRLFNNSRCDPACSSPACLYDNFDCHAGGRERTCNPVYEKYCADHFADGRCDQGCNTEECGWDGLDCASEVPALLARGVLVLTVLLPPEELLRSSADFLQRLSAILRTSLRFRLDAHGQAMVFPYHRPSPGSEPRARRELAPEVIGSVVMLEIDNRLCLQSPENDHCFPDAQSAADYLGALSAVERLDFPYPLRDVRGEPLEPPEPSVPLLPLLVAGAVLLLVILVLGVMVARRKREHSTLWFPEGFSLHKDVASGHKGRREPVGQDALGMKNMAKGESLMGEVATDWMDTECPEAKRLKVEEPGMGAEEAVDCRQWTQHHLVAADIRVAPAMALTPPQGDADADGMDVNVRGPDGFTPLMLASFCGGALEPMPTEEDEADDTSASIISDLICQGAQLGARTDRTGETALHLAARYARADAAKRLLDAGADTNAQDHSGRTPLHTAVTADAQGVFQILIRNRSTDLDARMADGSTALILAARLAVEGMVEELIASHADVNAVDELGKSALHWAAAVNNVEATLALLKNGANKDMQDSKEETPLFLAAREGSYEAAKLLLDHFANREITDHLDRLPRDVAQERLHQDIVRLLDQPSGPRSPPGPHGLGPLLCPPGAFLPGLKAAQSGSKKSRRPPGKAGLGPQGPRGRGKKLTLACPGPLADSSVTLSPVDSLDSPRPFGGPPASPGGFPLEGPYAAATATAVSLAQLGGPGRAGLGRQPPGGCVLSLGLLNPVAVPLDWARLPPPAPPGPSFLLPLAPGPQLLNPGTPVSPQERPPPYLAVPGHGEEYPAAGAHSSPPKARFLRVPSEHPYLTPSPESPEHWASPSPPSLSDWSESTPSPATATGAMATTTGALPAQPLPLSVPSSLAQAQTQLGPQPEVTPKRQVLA
# [10] = probe aEGFR binding to arrayed compounds – biochemical, biotinylated probe, 635/667 nm fluorescence, primary screen (AID 1097); conditions: small-molecule microarray, higher = more signal;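 note: probe is a biotinylated anti-EGFR antibody binding compounds printed on slides; score combines fluorescence near 667 nm and signal to noise of each spot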
Compound,composite z-score [1],z-score [2],z-score [3],z-score [4],composite z-score [5],z-score [6],composite z-score [7],composite z-score [8],composite z-score [9],composite z-score [10]
CC(C)c1ccc(NN2C(C(O)c3cccc(O)c3)C=CC3C(=O)N(c4ccccc4)C(=O)C32)cc1 (stereo not given),1.46,1.18 (inactive),-0.653 (inactive),0.697 (inactive),3.62,-0.416 (inactive),0.234,0.527,1.06,-0.0053
C=CC[C@]1(C(=O)N2CCOCC2)N=C(c2ccc(OCCCO)cc2)O[C@H]1c1ccccc1,0.74,-1.8 (inactive),-2.42 (inactive),-1.67 (inactive),3.56,0.382 (inactive),-0.0212,-0.243,0.175,-0.165
CCOC(=O)C[C@H]1[C@H](OC(=O)c2ccc(C(=O)c3ccccc3)cc2)[C@@H](NC(=O)C2CCCCC2)c2cc(OCCCO)ccc2N1C(=O)c1ccccc1,1.55,-0.326 (inactive),0.358 (inactive),-0.155 (inactive),2.04,-1.15 (inactive),-0.02,0.45,-0.215,0.0546
COCC(=C=CC[C@@H](O)c1ccc(CO)o1)CCO,0.737,-3.24 (inactive),-2.34 (inactive),-2.27 (inactive),-0.816,1.6 (inactive),-0.256,1.33,0.735,-0.0943
COC(=O)c1ccc(C(O)C2C=CC3C(=O)N(c4ccccc4)C(=O)C3N2Nc2ccc(C#N)cc2)o1 (stereo not given),0.431,-0.0337 (inactive),0.328 (inactive),0.989 (inactive),3.19,-1.07 (inactive),-0.0478,0.284,0.927,-0.0446
CN1CCC(CCCO)=CC1c1ccc(CN2CCCC2)cc1 (stereo not given),1.54,-1.05 (inactive),-2.41 (inactive),-0.763 (inactive),2.18,-0.145 (inactive),0.36,1.72,1.07,0.337
COCCOC(=O)N1C(=O)[C@@]2(c3cc(C#CCNC(N)=O)ccc31)[C@H](C(=O)N1CCN(c3ncccn3)CC1)[C@H]1C(=O)O[C@H](c3ccccc3)[C@H](c3ccccc3)N1[C@@H]2c1ccccc1OCCO,1.47,2.12 (inactive),1.71 (inactive),4.95 (inactive),1.79,1.72 (inactive),0.181,0.808,1.12,-0.0286
CCOC(=O)C[C@H]1[C@H](OC(=O)c2ccccc2-c2ccccc2)[C@@H](NC(=O)c2ccc3ccccc3c2)c2cc(OCCCO)ccc2N1C(=O)c1ccc2ccccc2n1,0.389,0.47 (inactive),0.623 (inactive),0.136 (inactive),0.998,-0.263 (inactive),-0.102,0.526,0.818,-0.111
[N-]=[N+]=NCc1ccccc1C[C@]1(C(=O)O)N=C(c2ccc(OCCCO)cc2)O[C@H]1c1ccccc1CN=[N+]=[N-],0.893,-1.17 (inactive),-3.09 (inactive),-1.92 (inactive),3.25,-0.292 (inactive),0.0987,-0.118,0.759,0.0617
CC(C)C(O)C1C=CC2C(=O)N(c3ccccc3)C(=O)C2N1Nc1ccc(C#N)cc1 (stereo not given),1.04,-0.108 (inactive),0.349 (inactive),1.39 (inactive),3.17,-0.364 (inactive),0.576,-0.388,0.903,0.154
COc1ccc([Si](C)(C)[C@H]2[C@H](CCn3cc([C@H](O)c4ccccc4)nn3)O[C@@]3(C(=O)N(Cc4cccc(N5CCC5=O)c4)c4ccccc43)[C@@H]2C)cc1,0.423,-1.89 (inactive),0.399 (inactive),1.82 (inactive),0.276,1.41 (inactive),-0.196,0.806,0.349,-0.167
COc1ccc(C(O)C2C=CC3C(=O)NC(=O)C3N2Nc2ccccn2)cc1OCc1ccccc1 (stereo not given),0.301,0.167 (inactive),1.03 (inactive),-0.269 (inactive),3.51,-0.181 (inactive),-0.0865,0.15,-0.192,0.0357
CC(=O)Nc1cc(Br)ccc1C(=O)O,0.183,-0.0103 (inactive),0.331 (inactive),0.178 (inactive),1.33,-0.18 (inactive),-0.0006,0.201,0.482,-0.156
CC(C)(C)N1CC=CC23O[C@@H]4C=CCOC(=O)[C@@H]4[C@H]2C(=O)N(CCCCCO)[C@@H]3C1=O (stereo not given in full),-0.396,-0.256 (inactive),-0.0499 (inactive),-0.177 (inactive),0.735,0.385 (inactive),-0.215,-0.617,-0.374,-0.224
